mHTT CaM bind = inhibitors of human mutant huntingtin-calmodulin interaction; P42858; AlphaScreen His-mHTT/GST-CaM binding, luminescence; inhibition, % at 15 µM; 3.6% of 190,000 active; AID 1671202;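 also: 0% = both proteins with DMSO and 100% = one protein alone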
Pf apPOL block = Pf-apPOL DNA polymerase inhibition. 0.25% of 210,000 active. inhibition, % at 10 µM. Recombinant Pf-apPOL, molecular beacon fluorescence, 1.5 h
Starred values were filed as active, the others as inactive; ! = not active in a repeat. This excerpt belongs to a sample that is enriched for hits. Rule as the data show it: active = inhibition above about 50%; inactive = the rest.

For Oc1ccc(Br)c2c1NC(c1ccc(Cl)cc1)C1CC=CC21 (stereo not drawn) the results were mHTT CaM bind 100* and Pf apPOL block -1.
`CC(CC(F)(F)F)C(=O)NC1CCc2[nH]c3ccc(Br)cc3c2C1` (stereo not drawn) gave mHTT CaM bind 34 and Pf apPOL block -3.
Screening Cn1c(CN2CCN(C(=O)c3ccc(Br)o3)CC2)nc2ccccc21 returned mHTT CaM bind -3 and Pf apPOL block -4.
`Cc1n[nH]c(C)c1S(=O)(=O)N1CCCC1` gave mHTT CaM bind -13 and Pf apPOL block 1.
O=C(Nc1ccc(O)cc1)c1nn2c(c1Cl)NC(c1cccs1)CC2C(F)(F)F (stereo not drawn) was read as mHTT CaM bind 11 and Pf apPOL block -6.
`CCOc1cccc2c1OC(c1cccc(OC)c1)N1N=C(c3ccco3)CC21` (stereo not drawn) gave mHTT CaM bind 28 and Pf apPOL block -20.
Screening Cc1ccc(C(=O)Nc2cccc(-c3nc4ncccc4o3)c2)c(Cl)c1 returned mHTT CaM bind 53* and Pf apPOL block -2.
For CCOC(=O)C(=O)NC1CCc2[nH]c3ccc(C)cc3c2C1 (stereo not drawn) the results were mHTT CaM bind 21 and Pf apPOL block 0.
For O=c1c2c(-c3ccccc3)csc2nc2c3ccccc3c(NCc3ccco3)nn12 the results were mHTT CaM bind 100* and Pf apPOL block 1.
`CCCC1CCC2(CCCN2CCOC(=S)Nc2ccccc2Cl)CC1` (stereo not drawn) gave mHTT CaM bind -8 and Pf apPOL block -9.
For Cc1cccn2c(=O)c3cc(C(=O)NCc4ccco4)c(=N)n(CCc4ccccc4)c3nc12 the results were mHTT CaM bind 50* and Pf apPOL block -8.
For Cc1ccc(S(=O)(=O)Nc2ccc(Cl)cc2)cc1 the results were mHTT CaM bind -20 and Pf apPOL block -9.
`COc1ccc(/C=C2/C(=O)ON=C2C)cc1Cl` gave mHTT CaM bind 12 and Pf apPOL block -5.
Screening COc1ccc(-c2nc3ccc(C)cn3c2NC(=O)C(Cl)Cl)cc1OC returned mHTT CaM bind 52* and Pf apPOL block 33.
`c1csc(C2Nc3ccccc3-c3nc4ccccc4n32)c1` (stereo not drawn) gave mHTT CaM bind -16 and Pf apPOL block -6.
Screening CC(C)CNC(=O)c1ccc(N2CCNC(c3ccccc3)C2)nc1 (stereo not drawn) returned mHTT CaM bind 12 and Pf apPOL block -2.
Screening COc1ccc(-c2nnc(NC(=O)c3cccs3)o2)cc1 returned mHTT CaM bind 66* and Pf apPOL block -34.
`CN(Cc1ccccc1)C(=O)c1cc2n(n1)C(C(F)(F)F)CC(c1ccccc1)N2` (stereo not drawn) gave mHTT CaM bind 53* and Pf apPOL block 23.
Screening COc1ccccc1NC(=O)c1c(NC(=O)c2ccccc2Cl)sc2c1CCC2 returned mHTT CaM bind -4 and Pf apPOL block 2.
CC(C)CN1C(=O)C(CC(=O)NC(C)(C)C)Sc2ncccc21 (stereo not drawn) was read as mHTT CaM bind -6 and Pf apPOL block -2.
O=C(NCc1ccccc1)C1CCc2sc(C(=O)N3CCOCC3)cc2C1 (stereo not drawn) was read as mHTT CaM bind 3 and Pf apPOL block -2.
For Cc1cc(C)c2c(c1)C1C=CCC1C(c1ccc(C(=O)O)cc1)N2 (stereo not drawn) the results were mHTT CaM bind 74* and Pf apPOL block -1.
`COc1ccc(S(=O)(=O)NCc2ccc(CNS(=O)(=O)c3ccc(OC)cc3)cc2)cc1` gave mHTT CaM bind 59* and Pf apPOL block -2.
`N#Cc1ccccc1Nc1sc(C(=O)c2ccccc2)c(N)c1C(N)=O` gave mHTT CaM bind 10 and Pf apPOL block 0.
`CCC(=O)NCc1csc(C2CCN(C(=O)c3ccc(OC)cc3)CC2)n1` gave mHTT CaM bind -5 and Pf apPOL block -2.
O=C1CCN(CCc2ccccc2)CCN1[C@H](CSc1ccc(Br)cc1)Cc1ccccc1 was read as mHTT CaM bind 75*! and Pf apPOL block -3.
`CCCCC[C@@H](C)N1C[C@H](COCc2ccccc2)Oc2cc(N3CC[C@H](N(C)C)C3)ccc2S1(=O)=O` gave mHTT CaM bind 100* and Pf apPOL block -19.
`CCOC(=O)c1c(-c2ccccc2)oc2c1cc(OC(=O)c1cc(OC)c(OC)c(OC)c1)c1ccccc12` gave mHTT CaM bind 7 and Pf apPOL block 58*.
Screening COc1ccccc1CNC(=O)C1c2ccccc2C(=O)N(C)C1c1cccs1 (stereo not drawn) returned mHTT CaM bind -6 and Pf apPOL block 2.
`COc1ccc(-c2csc(Nc3ccc(NC(C)=O)cc3)n2)cc1OC` gave mHTT CaM bind 49 and Pf apPOL block -1.
COc1cccc(/C=C2/SC(=Nc3ccccc3Cl)NC2=O)c1OC was read as mHTT CaM bind 8 and Pf apPOL block -3.
CC(C)C(=O)Nc1ccc(C2(C(=O)N3CCCC3)CCCCC2)cc1 was read as mHTT CaM bind 13 and Pf apPOL block 8.
For O=c1/c(=C/C=C/c2ccccc2)sc2nc(-c3cccc(Cl)c3)nn12 the results were mHTT CaM bind 13 and Pf apPOL block 7.
Screening Nc1sc(SCC(=O)Nc2ccc3c(c2)OCO3)nc1-c1ccccc1 returned mHTT CaM bind 78* and Pf apPOL block 1.
For Cc1cccc(-c2noc(C3CCCN3C(=O)COc3ccccc3)n2)c1 (stereo not drawn) the results were mHTT CaM bind 24 and Pf apPOL block 0.
For CCn1ccc2sc(C)c(C(=O)N3CCC(N4CCCCC4)CC3)c2c1=O the results were mHTT CaM bind 22 and Pf apPOL block -14.
For CC(C)C[C@@H](CN=[N+]=[N-])N1CCN(CCc2ccccc2)CCC1=O the results were mHTT CaM bind 71* and Pf apPOL block -6.
`O=C(c1csc(-c2ccc(N3CCOCC3)nc2)n1)N1CCCCC1` gave mHTT CaM bind 3 and Pf apPOL block -2.
`CCOc1ccccc1CNC(=O)c1ccnc(N2CCNC(c3ccccc3)C2)c1` (stereo not drawn) gave mHTT CaM bind 10 and Pf apPOL block 1.
`CCCC1c2ccc(C)n2CCN1C(=O)Nc1ccc(C)c(F)c1` (stereo not drawn) gave mHTT CaM bind 10 and Pf apPOL block 4.
CCc1cc(-c2[nH]ncc2Oc2ccc(Cl)cc2)c(O)cc1O was read as mHTT CaM bind 100* and Pf apPOL block 0.
For O=C(CSc1cccc2cccnc12)NCc1ccccc1 the results were mHTT CaM bind 1 and Pf apPOL block 7.
Screening CC(=O)NC(c1ccc(Cl)cc1Cl)c1ccc2cccnc2c1O (stereo not drawn) returned mHTT CaM bind 100* and Pf apPOL block 2.
For O=C(CSc1ncn[nH]1)n1c2c(c3ccccc31)CCCC2 the results were mHTT CaM bind 57* and Pf apPOL block 5.
For O=C(CCS(=O)(=O)c1ccccc1)Nc1onc2c1CSC2 the results were mHTT CaM bind -3 and Pf apPOL block 20.
Screening CCCCC(=O)NC(c1ccc(Cl)cc1)c1ccc2cccnc2c1O (stereo not drawn) returned mHTT CaM bind 17 and Pf apPOL block 1.
CCCNC(=O)c1ccc2c(c1)ncn2-c1ccc(C)c(Cl)c1 was read as mHTT CaM bind 52* and Pf apPOL block 28.
For Cc1ccc(/C=C2\C(=O)Nc3ccc(Br)cc32)s1 the results were mHTT CaM bind 34 and Pf apPOL block -2.
Screening COc1ccccc1NC(=O)N1CCN(C)c2ccccc21 returned mHTT CaM bind 61* and Pf apPOL block 0.

Source: PubChem BioAssay
